Assay results: PubChem BioAssay
Active and inactive are the calls of the source.

Tests used:
[1] = molecular target: Albumin (Bos taurus) (UniProt P02769); assay: bovine serum albumin binders on microarray, profiling panel, artefact control for SMM control protein annotation, biochemical, small-molecule microarray, Alexa647 label, 635/667 nm fluorescence (AID 1118); details: BSA-A647 binding, fluorescence 635 nm, higher = more signal;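 further: score merges 667 nm emission intensity and signal-to-noise per printed compound spot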
[2] = small-molecule microarray binders of probe aXIP, primary screen, biochemical, NeuroSMM set, 635/667 nm fluorescence (AID 1119); details: higher = more signal, called active from +8 up or from −8 down;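 further: probe is the protein aXip251-270 applied at 1 µg/mL to compound-printed slides; binding of probe to printed compounds measured as 667 nm fluorescence plus signal to noise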
[3] = small-molecule binders of probe aNOTCH3, primary screen, biochemical, small-molecule microarray, 635/667 nm fluorescence (AID 1120); details: higher = more signal;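 further: probe is a biotin-tagged antibody raised against NOTCH3 rather than NOTCH3 protein; score merges spot fluorescence near 667 nm with spot signal to noise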
[4] = small-molecule binders of probe aNOTCH2, primary screen, biochemical, small-molecule microarray, 635/667 nm fluorescence (AID 1121); details: higher = more signal;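 further: score merges feature fluorescence read at 667 nm with its signal to noise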
[5] = molecular target: Carbonic anhydrase 2 (Homo sapiens) (UniProt P00918); assay: CAII small-molecule binders, profiling panel, biochemical, small-molecule microarray, Alexa647-labelled CAII (AID 1122); details: CAII-A647 binding fluorescence, higher = more signal
[6] = COS7 lysate on small-molecule microarray, probe aHis, 635 nm (AID 1123); details: COS7 cell lysate, fluorescence, higher = more signal;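 further: z-score combines 667nm fluorescence intensity with signal-to-noise per printed compound spot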
[7] = compound binding in COS7 lysate, probe aLAP1, primary screen, cell lysate, small-molecule microarray (AID 1124); details: probe aLAP1, fluorescence, higher = more signal;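 further: lysate comes from COS7 cells expressing LAP1 and is applied at 0.3 µg/mL; score merges spot fluorescence near 667 nm with signal-to-noise over triplicate slides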
[8] = system: Sam68 (KHDRBS1); assay: Sam68 small-molecule binders, primary screen, biochemical, small-molecule microarray, 635 nm fluorescence (AID 1125); details: small-molecule microarray binding, higher = more signal;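 further: score merges 667 nm channel intensity with signal to noise over triplicate slides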
[9] = system: Chordin-like protein 2 (CHRDL2); assay: CHRDL2 small-molecule binders, primary screen, biochemical, small-molecule microarray, 635 nm fluorescence (AID 1126); details: small-molecule microarray binding, fluorescence 635 nm; higher = more signal;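 further: printed compound slides probed with Chrdl2 protein at 4 µg/mL for 1 h at 4 C; score merges 667 nm emission intensity with signal to noise over three replicate slides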
[10] = molecular target: Concanavalin-A (Canavalia ensiformis) (UniProt P02866); assay: ConA small-molecule binders, primary screen, artefact control for SMM control protein annotation, biochemical, small-molecule microarray, Alexa647 label, 635 nm (AID 1127); details: ConA-A647 binding fluorescence, higher = more signal;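 further: z combines 667 nm emission intensity with signal-to-noise across three replicate slides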
[11] = anti-His antibody binders, primary screen, artefact control for SMM control protein annotation, biochemical, small-molecule microarray, 635 nm fluorescence (AID 1128); details: anti-His Alexa647 antibody binding, higher = more signal;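 further: score merges feature fluorescence with signal-to-noise for each printed compound spot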
[12] = system: Human papillomavirus type 1a E7 protein (residues 1-88); assay: HPV1a E7 small-molecule binders, primary screen, biochemical, small-molecule microarray, residues 1-88, 635 nm (AID 1129); details: small-molecule microarray binding, fluorescence 635 nm; higher = more signal
[13] = molecular target: Focal adhesion kinase 1 (Homo sapiens) (UniProt Q05397); assay: small-molecule microarray binders of FAK, primary screen, biochemical, 635/667 nm fluorescence, BSA, DTT (AID 1130); details: PTK2 binding, 635 nm fluorescence, higher = more signal;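 further: composite of spot emission at 667 nm and signal to noise over triplicate slides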
[14] = system: Fibrinogen (Alexa647-labelled); assay: fibrinogen binders on compound microarrays, profiling panel, artefact control for SMM control-protein annotation, biochemical, small-molecule microarray, 635/667 nm fluorescence (AID 1131); details: fibrinogen-A647 binding fluorescence, higher = more signal;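 further: z-score merges 667 nm fluorescence with per-spot signal-to-noise over triplicate slides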
[15] = molecular target: Follistatin (Homo sapiens) (UniProt P19883); assay: follistatin binders on small-molecule microarrays, primary screen, biochemical, small-molecule microarray, 635/667 nm fluorescence (AID 1132); details: FST binding, 635 nm fluorescence, higher = more signal
[16] = molecular target: Fibroblast growth factor 2 (Homo sapiens) (UniProt P09038); assay: FGF2 binders on small-molecule microarrays, primary screen, biochemical, small-molecule microarray, 635/667 nm fluorescence (AID 1133); details: small-molecule microarray binding, FGF2, fluorescence 635/667; higher = more signal
[17] = mitochondrial membrane potential change in A549 cells, profiling panel, cell-based, JC-1 fluorescence, basal, 24 h, 100 nL (AID 1138); details: higher = more signal;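 further: A549 lung adenocarcinoma cells under basal conditions with no added stimulus; test concentration not given here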
[18] = system: Lefty1; assay: Lefty1 binders on small-molecule microarrays, primary screen, biochemical, small-molecule microarray, 635/667 nm fluorescence (AID 1139); details: small-molecule microarray binding, fluorescence 635/667; higher = more signal
[19] = system: wheat germ agglutinin (Triticum aestivum), Alexa647-labelled; assay: wheat germ agglutinin binders on compound microarrays, profiling panel, artefact control for SMM control-protein annotation, biochemical, small-molecule microarray, 635/667 nm fluorescence (AID 1140); details: WGA-A647 binding, 635 nm fluorescence, higher = more signal;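 further: score merges 667 nm feature emission with signal to noise over triplicate slides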
[20] = molecular target: Luciferin 4-monooxygenase (Photinus pyralis) (UniProt P08659); assay: firefly luciferase enzyme inhibitors, primary screen, biochemical, luminescence, purified enzyme, 2006 set (AID 1141); details: SteadyGlo luminescence, 30 min, higher = more signal, called active from +8 up or from −8 down;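 further: cell-free assay with purified firefly luciferase at 100 ng per well in PBS; test concentration not given here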
Sequence of Luciferin 4-monooxygenase (Photinus pyralis) (P08659 whole entry, looked up): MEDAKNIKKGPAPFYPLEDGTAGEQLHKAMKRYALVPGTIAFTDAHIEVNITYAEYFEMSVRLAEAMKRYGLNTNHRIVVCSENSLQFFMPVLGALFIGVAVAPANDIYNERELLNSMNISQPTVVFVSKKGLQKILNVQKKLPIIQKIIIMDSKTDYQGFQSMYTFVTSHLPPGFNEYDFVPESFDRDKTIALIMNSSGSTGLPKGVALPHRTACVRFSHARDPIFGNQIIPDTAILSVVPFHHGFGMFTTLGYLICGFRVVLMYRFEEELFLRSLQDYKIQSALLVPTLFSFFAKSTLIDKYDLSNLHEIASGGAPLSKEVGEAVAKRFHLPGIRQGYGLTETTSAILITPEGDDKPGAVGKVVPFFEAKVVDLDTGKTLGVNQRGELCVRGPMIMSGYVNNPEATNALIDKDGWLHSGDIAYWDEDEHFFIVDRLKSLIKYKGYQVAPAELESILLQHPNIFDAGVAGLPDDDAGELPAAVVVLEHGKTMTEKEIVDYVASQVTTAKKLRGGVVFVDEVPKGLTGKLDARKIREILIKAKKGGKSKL

Sequence of Follistatin (Homo sapiens) (P19883 whole entry, looked up): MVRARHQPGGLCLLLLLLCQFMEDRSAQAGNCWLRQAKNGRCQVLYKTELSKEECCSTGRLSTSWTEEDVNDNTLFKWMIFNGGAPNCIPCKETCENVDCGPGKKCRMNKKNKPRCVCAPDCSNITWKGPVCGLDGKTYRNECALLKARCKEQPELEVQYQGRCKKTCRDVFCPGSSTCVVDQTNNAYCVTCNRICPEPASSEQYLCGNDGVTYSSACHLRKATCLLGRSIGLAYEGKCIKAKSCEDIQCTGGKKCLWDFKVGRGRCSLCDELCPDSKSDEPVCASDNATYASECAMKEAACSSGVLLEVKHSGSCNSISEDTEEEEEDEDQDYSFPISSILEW
Sequence of Focal adhesion kinase 1 (Homo sapiens) (Q05397 whole entry, looked up): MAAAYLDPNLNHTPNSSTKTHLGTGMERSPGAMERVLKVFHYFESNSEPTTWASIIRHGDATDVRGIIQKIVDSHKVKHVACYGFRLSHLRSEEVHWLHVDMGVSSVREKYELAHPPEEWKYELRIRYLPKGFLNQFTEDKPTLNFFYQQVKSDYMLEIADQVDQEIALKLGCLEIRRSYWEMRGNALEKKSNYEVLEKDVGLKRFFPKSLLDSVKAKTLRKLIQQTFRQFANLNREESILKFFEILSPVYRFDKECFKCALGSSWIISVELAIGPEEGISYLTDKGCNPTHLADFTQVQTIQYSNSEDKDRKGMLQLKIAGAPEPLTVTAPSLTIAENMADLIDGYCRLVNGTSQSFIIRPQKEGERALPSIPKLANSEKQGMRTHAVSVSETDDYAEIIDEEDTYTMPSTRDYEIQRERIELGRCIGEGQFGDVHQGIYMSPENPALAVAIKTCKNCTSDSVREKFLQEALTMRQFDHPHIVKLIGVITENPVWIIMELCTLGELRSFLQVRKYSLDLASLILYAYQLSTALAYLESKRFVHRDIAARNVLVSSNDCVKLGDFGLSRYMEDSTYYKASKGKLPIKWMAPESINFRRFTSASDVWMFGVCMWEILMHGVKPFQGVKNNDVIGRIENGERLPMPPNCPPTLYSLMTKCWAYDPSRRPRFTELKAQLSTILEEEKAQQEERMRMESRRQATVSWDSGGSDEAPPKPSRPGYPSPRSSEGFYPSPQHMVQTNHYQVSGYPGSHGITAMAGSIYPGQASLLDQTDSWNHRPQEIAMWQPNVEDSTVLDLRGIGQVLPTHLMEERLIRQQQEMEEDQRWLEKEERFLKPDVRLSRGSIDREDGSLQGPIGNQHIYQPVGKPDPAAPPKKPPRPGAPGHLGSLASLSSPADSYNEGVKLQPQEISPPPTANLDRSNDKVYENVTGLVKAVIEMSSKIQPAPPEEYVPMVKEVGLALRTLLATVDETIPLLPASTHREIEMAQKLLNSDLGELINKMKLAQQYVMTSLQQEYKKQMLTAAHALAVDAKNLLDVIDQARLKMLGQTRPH
Sequence of Concanavalin-A (Canavalia ensiformis) (P02866 whole entry, looked up): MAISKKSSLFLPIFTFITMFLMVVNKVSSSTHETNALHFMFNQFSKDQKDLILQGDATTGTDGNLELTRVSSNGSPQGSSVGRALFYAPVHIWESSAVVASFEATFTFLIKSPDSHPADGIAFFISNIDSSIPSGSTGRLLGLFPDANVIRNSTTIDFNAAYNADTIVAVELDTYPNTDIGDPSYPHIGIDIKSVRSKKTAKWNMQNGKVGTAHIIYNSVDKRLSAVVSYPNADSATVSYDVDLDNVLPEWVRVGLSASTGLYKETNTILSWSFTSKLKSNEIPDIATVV
Sequence of Fibroblast growth factor 2 (Homo sapiens) (P09038 whole entry, looked up): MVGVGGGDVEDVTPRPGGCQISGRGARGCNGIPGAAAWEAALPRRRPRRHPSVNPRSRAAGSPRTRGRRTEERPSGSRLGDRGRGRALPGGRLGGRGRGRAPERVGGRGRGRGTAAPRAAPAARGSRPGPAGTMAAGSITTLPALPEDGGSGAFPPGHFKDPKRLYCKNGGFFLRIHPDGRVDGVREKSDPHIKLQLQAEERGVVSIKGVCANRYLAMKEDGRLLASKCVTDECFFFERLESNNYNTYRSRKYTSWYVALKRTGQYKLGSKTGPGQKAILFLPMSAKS
Sequence of Albumin (Bos taurus) (P02769 whole entry, looked up): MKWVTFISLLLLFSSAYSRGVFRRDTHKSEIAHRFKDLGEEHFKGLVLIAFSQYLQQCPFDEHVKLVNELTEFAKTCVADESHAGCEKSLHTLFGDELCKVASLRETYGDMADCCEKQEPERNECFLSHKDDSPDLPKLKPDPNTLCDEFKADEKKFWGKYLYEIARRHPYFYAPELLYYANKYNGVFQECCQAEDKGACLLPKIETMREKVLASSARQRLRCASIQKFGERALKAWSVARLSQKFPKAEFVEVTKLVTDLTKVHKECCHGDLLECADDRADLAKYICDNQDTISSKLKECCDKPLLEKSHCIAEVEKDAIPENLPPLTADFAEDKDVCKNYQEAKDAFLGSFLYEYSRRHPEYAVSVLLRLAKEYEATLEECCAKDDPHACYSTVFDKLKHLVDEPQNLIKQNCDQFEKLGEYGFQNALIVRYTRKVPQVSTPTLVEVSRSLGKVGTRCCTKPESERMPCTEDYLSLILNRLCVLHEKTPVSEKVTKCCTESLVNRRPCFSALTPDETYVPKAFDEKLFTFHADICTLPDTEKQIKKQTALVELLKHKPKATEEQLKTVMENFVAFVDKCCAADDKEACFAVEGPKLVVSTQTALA

Question: For COCCOC(=O)N1C(=O)[C@@]2(c3cc(C#CCCO)ccc31)[C@H](c1ccccc1OCCO)N1[C@H](c3ccccc3)[C@H](c3ccccc3)OC(=O)[C@H]1[C@@H]2C(=O)NC[C@H](O)c1ccccc1, which composite z-score [1] is on record?
Answer: 0.25

Question: And the composite Z-score [2]?
Answer: 0.0022 (inactive)

Question: And the composite z-score [3]?
Answer: -0.0197

Question: What about the composite z-score [4] of the same molecule?
Answer: -0.0753

Question: And the composite z-score [5]?
Answer: 0.204

Question: And the composite z-score [6]?
Answer: 2.15

Question: And the composite z-score [7]?
Answer: 0.35

Question: What about the composite z-score [8] of the same molecule?
Answer: 1.31

Question: And the composite z-score [9]?
Answer: 0.524

Question: What about the composite z-score [10] of the same molecule?
Answer: 0.859

Question: What about the composite z-score [11] of the same molecule?
Answer: 2.02

Question: And the composite z-score [12]?
Answer: 0.907

Question: And the composite z-score [13]?
Answer: 1.07

Question: And the composite z-score [14]?
Answer: 0.756

Question: What about the composite z-score [15] of the same molecule?
Answer: 1.5

Question: What about the composite z-score [16] of the same molecule?
Answer: 1.7

Question: And the z-score [17]?
Answer: 0.891

Question: What about the composite z-score [18] of the same molecule?
Answer: 1.61

Question: And the composite z-score [19]?
Answer: 1.01

Question: What about the z-score [20] of the same molecule?
Answer: -1.74 (inactive)

Question: With NC(=O)N1C(=O)C2C(C1=O)C1C=C(c3ccc(CO)cc3)C2C(C2CC2)N1Cc1cc2c(cc1Br)OCO2 (stereo not given) as the molecule, how does the composite z-score [1] read?
Answer: 0.585

Question: What about the composite Z-score [2] of the same molecule?
Answer: 0.219 (inactive)

Question: And the composite z-score [3]?
Answer: -0.0377

Question: What about the composite z-score [4] of the same molecule?
Answer: -0.0745

Question: What about the composite z-score [5] of the same molecule?
Answer: 0.762

Question: What about the composite z-score [6] of the same molecule?
Answer: 1.32

Question: What about the composite z-score [7] of the same molecule?
Answer: -0.421

Question: And the composite z-score [8]?
Answer: 0.61

Question: What about the composite z-score [9] of the same molecule?
Answer: -0.312

Question: What about the composite z-score [10] of the same molecule?
Answer: 0.574

Question: What about the composite z-score [11] of the same molecule?
Answer: 2.29

Question: And the composite z-score [12]?
Answer: 0.066

Question: And the composite z-score [13]?
Answer: 0.138

Question: And the composite z-score [14]?
Answer: 0.157

Question: What about the composite z-score [15] of the same molecule?
Answer: 0.197

Question: What about the composite z-score [16] of the same molecule?
Answer: -0.149

Question: What about the z-score [17] of the same molecule?
Answer: 1.96

Question: What about the composite z-score [18] of the same molecule?
Answer: 0.828

Question: What about the composite z-score [19] of the same molecule?
Answer: 0.216

Question: And the z-score [20]?
Answer: -2.17 (inactive)

Question: Which results are given for C=CCNC(=O)[C@H]1[C@@H]2C(=O)O[C@@H](c3ccccc3)[C@@H](c3ccccc3)N2[C@@H](c2ccc(OCCO)cc2)[C@]12C(=O)Nc1ccc(C#CCCO)cc12?
Answer: composite z-score [1]: 0.321; composite Z-score [2]: 0.512 (inactive); composite z-score [3]: 0.116; composite z-score [4]: -0.13; composite z-score [5]: 0.394; composite z-score [6]: 1.86; composite z-score [7]: 0.725; composite z-score [8]: 1.14; composite z-score [9]: 0.089; composite z-score [10]: 0.783; composite z-score [11]: -0.0886; composite z-score [12]: 1.11; composite z-score [13]: 0.418; composite z-score [14]: 0.61; composite z-score [15]: 1.3; composite z-score [16]: 0.327; z-score [17]: 0.187; composite z-score [18]: 0.909; composite z-score [19]: 1.06; z-score [20]: -0.969 (inactive)

Question: With COc1ccc(C#Cc2ccc3c(c2)[C@]2(C(=O)N3)[C@H](c3ccc(O)cc3)N3[C@H](c4ccccc4)[C@H](c4ccccc4)OC(=O)[C@H]3[C@@H]2C(=O)N2CCN(c3ncccn3)CC2)cc1 as the molecule, how does the composite z-score [1] read?
Answer: 0.888

Question: What about the composite Z-score [2] of the same molecule?
Answer: 4.41 (inactive)

Question: What about the composite z-score [3] of the same molecule?
Answer: 0.116

Question: And the composite z-score [4]?
Answer: 0.0557

Question: What about the composite z-score [5] of the same molecule?
Answer: 0.462

Question: What about the composite z-score [6] of the same molecule?
Answer: 0.868

Question: What about the composite z-score [7] of the same molecule?
Answer: 0.97

Question: What about the composite z-score [8] of the same molecule?
Answer: 1.31

Question: What about the composite z-score [9] of the same molecule?
Answer: -0.176

Question: What about the composite z-score [10] of the same molecule?
Answer: 1.08

Question: And the composite z-score [11]?
Answer: 1.2

Question: And the composite z-score [12]?
Answer: 0.885

Question: And the composite z-score [13]?
Answer: 1.71

Question: And the composite z-score [14]?
Answer: 0.763

Question: And the composite z-score [15]?
Answer: 0.722

Question: What about the composite z-score [16] of the same molecule?
Answer: 0.143

Question: And the z-score [17]?
Answer: -0.308

Question: What about the composite z-score [18] of the same molecule?
Answer: -0.151

Question: What about the composite z-score [19] of the same molecule?
Answer: 0.929

Question: And the z-score [20]?
Answer: -1.27 (inactive)

Question: With CCCC[C@@H](O)C1=C(C)C[C@H]2C(=O)N(C)C(=O)[C@H]2[C@H]1CO as the molecule, how does the composite z-score [1] read?
Answer: 0.799

Question: And the composite Z-score [2]?
Answer: 0.475 (inactive)

Question: What about the composite z-score [3] of the same molecule?
Answer: -0.132

Question: And the composite z-score [4]?
Answer: -0.112

Question: What about the composite z-score [5] of the same molecule?
Answer: 0.804

Question: What about the composite z-score [6] of the same molecule?
Answer: 0.48

Question: And the composite z-score [7]?
Answer: -0.198

Question: What about the composite z-score [8] of the same molecule?
Answer: 0.705

Question: What about the composite z-score [9] of the same molecule?
Answer: -0.0576

Question: And the composite z-score [10]?
Answer: 0.0354

Question: And the composite z-score [11]?
Answer: 0.33

Question: What about the composite z-score [12] of the same molecule?
Answer: -0.196

Question: And the composite z-score [13]?
Answer: 0.116

Question: What about the composite z-score [14] of the same molecule?
Answer: 0.173

Question: What about the composite z-score [15] of the same molecule?
Answer: 0.186

Question: And the composite z-score [16]?
Answer: 0.41

Question: What about the z-score [17] of the same molecule?
Answer: 1.52

Question: What about the composite z-score [18] of the same molecule?
Answer: 0.776

Question: What about the composite z-score [19] of the same molecule?
Answer: 1.12

Question: What about the z-score [20] of the same molecule?
Answer: -1.41 (inactive)
